Screen size: about 310,000 compounds; about 14,000 (4.5%) showed an effect of 50% or more. The effect is printed as a negative number. The sample holds strong results, similar compounds and a random draw of the others, so the mix is not that of the screen.
Molecular target: human ether-à-go-go-related gene (hERG) potassium channel (human, UniProt Q12809)
Experiment: primary screen, population patch clamp on CHO cells stably expressing hERG; higher = less effect of the substance
Experimental: Briefly, Chinese hamster ovary (CHO) cells stably expressing the hERG channel were dislodged from tissue culture flasks and dispensed into PPC plates. […] During the recording, background leak currents were estimated by a 100 ms step to -80 mV from an initial holding potential of -70 mV and subtracted from the subsequent current measurement. The campaign was conducted in two phases using slight differences in recording protocol. In the first phase, the initial voltage pulse used a 100 ms step to -30 mV from a holding potential of -70 mV, a 2 s conditioning step to +25 mV, and a 2 s test step to -30 mV. During the second phase of the screen, the potential during the conditioning step was raised to +45 mV. In both phases of the campaign, a secondary voltage pulse was applied using the same parameters as the second phase initial pulse. The initial and secondary pulses were applied in the absence of compound, and upon application of 1 μM and 10 μM test concentrations. […]
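Also: peak tail current of the secondary pulse compared with the same well before compound.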

Chain of human ether-à-go-go-related gene (hERG) potassium channel (Q12809 whole entry, looked up): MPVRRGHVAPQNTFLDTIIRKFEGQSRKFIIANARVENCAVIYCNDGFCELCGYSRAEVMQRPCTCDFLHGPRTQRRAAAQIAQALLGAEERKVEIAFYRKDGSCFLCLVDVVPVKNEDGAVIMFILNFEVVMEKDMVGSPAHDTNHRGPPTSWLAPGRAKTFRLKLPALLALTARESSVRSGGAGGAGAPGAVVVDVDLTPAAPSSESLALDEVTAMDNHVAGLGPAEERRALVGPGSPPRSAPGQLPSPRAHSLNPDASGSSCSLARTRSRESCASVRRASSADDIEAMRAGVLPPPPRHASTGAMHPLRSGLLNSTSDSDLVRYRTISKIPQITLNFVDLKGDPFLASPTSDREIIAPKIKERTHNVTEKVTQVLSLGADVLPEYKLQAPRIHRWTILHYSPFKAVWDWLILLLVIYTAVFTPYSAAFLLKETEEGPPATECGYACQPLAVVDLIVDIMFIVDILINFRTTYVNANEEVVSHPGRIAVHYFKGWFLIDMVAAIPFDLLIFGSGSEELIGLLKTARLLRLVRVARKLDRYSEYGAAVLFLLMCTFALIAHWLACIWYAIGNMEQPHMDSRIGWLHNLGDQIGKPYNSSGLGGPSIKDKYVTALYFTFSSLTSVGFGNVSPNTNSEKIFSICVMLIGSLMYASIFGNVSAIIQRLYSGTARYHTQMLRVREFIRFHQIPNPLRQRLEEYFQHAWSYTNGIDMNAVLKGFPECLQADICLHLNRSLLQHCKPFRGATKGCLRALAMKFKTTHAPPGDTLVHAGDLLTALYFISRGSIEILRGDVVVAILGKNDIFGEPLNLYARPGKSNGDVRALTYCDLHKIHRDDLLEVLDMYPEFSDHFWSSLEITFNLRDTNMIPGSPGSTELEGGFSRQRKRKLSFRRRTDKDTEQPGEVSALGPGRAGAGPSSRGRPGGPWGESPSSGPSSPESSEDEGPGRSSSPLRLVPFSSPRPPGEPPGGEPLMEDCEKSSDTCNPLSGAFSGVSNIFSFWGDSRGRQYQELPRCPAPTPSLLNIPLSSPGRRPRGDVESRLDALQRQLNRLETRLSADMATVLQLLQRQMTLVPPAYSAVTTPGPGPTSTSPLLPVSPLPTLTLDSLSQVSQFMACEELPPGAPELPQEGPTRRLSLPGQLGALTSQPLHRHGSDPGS

First: O=C1COc2ccc(N3C(=O)c4ccccc4C3=O)cc2N1
Second: Cc1cccc(N2CCN(C(=O)c3cccc(N4C(=O)C5CC=CC(C)C5C4=O)c3)CC2)c1C (stereo not shown)
The “hERG current change (%, negative = inhibition) at 10uM” value of the first is higher: 27.5% for the first, -12.5% for the second.

First: CCCCCN(C(=O)CN1CCC(Cc2ccccc2)CC1)c1c(N)n(CCCC)c(=O)[nH]c1=O
Second: Cc1cc(=O)n2nc(N3CCC(C(=O)NCc4ccccc4)CC3)sc2n1
The “hERG current change (%, negative = inhibition) at 10uM” value of the first is lower: -48.1% for the first, -3.68% for the second.

First: CSc1nc(N2CCN(Cc3ccc4c(c3)OCO4)CC2)c2ccccc2n1
Second: O=C(CCN1CCN(c2ccc(Cl)cc2)CC1)Nc1ccccc1F
The “hERG current change (%, negative = inhibition) at 10uM” value of the first is higher: -16.7% for the first, -34% for the second.

Going from `CC(C)(C)OC(=O)N1CCC(c2cc(=O)n3[nH]cc(C(=O)Nc4ccc(F)c(Cl)c4)c3n2)CC1` to `Cc1cc(=O)n2nc(N3CCC(C(=O)NCc4cccc(Cl)c4)CC3)sc2n1`, the “hERG current change (%, negative = inhibition) at 10uM” value falls from 6.92% to -43.7%.

Going from `COCCOC(=O)C1=C(C)Nc2ncnn2C1c1ccco1` (stereo not shown) to `CCOC(=O)c1sc(=NC(=O)c2cccc(C)c2)n(C)c1C`, the “hERG current change (%, negative = inhibition) at 10uM” value rises from 2.64% to 8.38%.

Compared with `Cc1cc(=O)n2nc(N3CCC(C(=O)NCc4ccc(Cl)cc4)CC3)sc2n1`, `Cc1cc(=O)n2nc(N3CCC(C(=O)NCc4ccc(F)cc4)CC3)sc2n1` is higher in “hERG current change (%, negative = inhibition) at 10uM” value: -70% for the first, -55.5% for the second.

First: Cc1cc(=O)n2nc(N3CCCC(C(=O)NCc4cccc(Br)c4)C3)sc2n1 (stereo not shown)
Second: Cc1cc(=O)n2nc(N3CCC(C(=O)NCc4cccc(Br)c4)CC3)sc2n1
The “hERG current change (%, negative = inhibition) at 10uM” value of the first is higher: -30.2% for the first, -51.4% for the second.

First: COc1ccc(CNC(=O)C2CCN(c3nn4c(=O)cc(C)nc4s3)CC2)cc1
Second: CCOc1ccc(CNC(=O)C2CCN(c3nn4c(=O)cc(C)nc4s3)CC2)cc1
The “hERG current change (%, negative = inhibition) at 10uM” value of the first is higher: -4.51% for the first, -45.8% for the second.

Going from `Cc1ccc(CNC(=O)C2CCN(c3nn4c(=O)cc(C)nc4s3)CC2)cc1` to `COc1ccc(N2CCN(C(=O)C3CC(=O)N(c4ccc(C)cc4)C3)CC2)cc1` (stereo not shown), the “hERG current change (%, negative = inhibition) at 10uM” value rises from -41.9% to -35.1%.

Going from `CCS(=O)(=O)c1ccc(C(=O)Nc2cccc(Cl)c2)c(Cl)c1Cl` to `O=C(CCN1CCN(S(=O)(=O)c2ccc(Cl)cc2)CC1)Nc1ccccc1F`, the “hERG current change (%, negative = inhibition) at 10uM” value falls from -3.97% to -6.18%.

Going from `Cc1ccc(C(C)C)c(OCCCNCc2cccnc2)c1.Cl` to `CCC(COC)NCc1cn(-c2ccc(F)cc2F)nc1-c1ccccc1C` (stereo not shown), the “hERG current change (%, negative = inhibition) at 10uM” value rises from -37.5% to -18%.

Compared with `CCNC(=O)NC(=O)CN(C)c1ccccc1`, `O=C(CN1CCOCC1)Nc1ccccc1F` is lower in “hERG current change (%, negative = inhibition) at 10uM” value: 10.5% for the first, 0.862% for the second.

First: Cc1ccc(-c2c(C(=O)N/N=C/c3cccs3)nnn2-c2nonc2N)cc1
Second: COc1ccccc1CNC(=O)c1ccccc1OCc1ccc(F)cc1
The “hERG current change (%, negative = inhibition) at 10uM” value of the first is higher: 29.8% for the first, -10% for the second.

Compared with `CCC(COC)NCc1cn(-c2ccc(OC)cc2)nc1-c1cccc(F)c1` (stereo not shown), `COc1ccc(-n2cc(CNC(C)c3ccncn3)c(-c3cccc(F)c3)n2)cc1` (stereo not shown) is higher in “hERG current change (%, negative = inhibition) at 10uM” value: -70.3% for the first, -59.4% for the second.

First: COc1ccc(-c2nn(-c3ccccc3)cc2CNC(C)Cn2cncn2)c(F)c1 (stereo not shown)
Second: COc1cccc(-c2nn(-c3ccccc3)cc2CN(C)C(C)c2ccncn2)c1 (stereo not shown)
The “hERG current change (%, negative = inhibition) at 10uM” value of the first is higher: -13% for the first, -15.6% for the second.

Compared with `COc1ccc(-n2cc(CN(C)C(C)c3ccncn3)c(-c3cccc(F)c3)n2)cc1` (stereo not shown), `CN(Cc1ccc(F)cc1)C(=O)c1cccc(S(=O)(=O)N2CCN(c3ccc(F)cc3)CC2)c1` is higher in “hERG current change (%, negative = inhibition) at 10uM” value: -39.9% for the first, -34.6% for the second.

Compared with `Cc1oncc1-c1cn2ccccc2n1`, `COc1ccc(N2CC(C(=O)N3CCN(C(=O)c4ccco4)CC3)CC2=O)cc1` (stereo not shown) is lower in “hERG current change (%, negative = inhibition) at 10uM” value: 6.61% for the first, -53.3% for the second.

Compared with `CCOc1ccc(N2CC(C(=O)N3CCN(C(=O)c4ccco4)CC3)CC2=O)cc1` (stereo not shown), `CCOc1ccc(N2CC(C(=O)N3CCCCC3)CC2=O)cc1` (stereo not shown) is higher in “hERG current change (%, negative = inhibition) at 10uM” value: -63.4% for the first, 18.6% for the second.

Going from `COc1ccc(N2CC(C(=O)N3CCN(C)CC3)CC2=O)cc1` (stereo not shown) to `CCOc1ccc(N2CC(C(=O)N3CCCCCC3)CC2=O)cc1` (stereo not shown), the “hERG current change (%, negative = inhibition) at 10uM” value falls from 15.4% to -7.34%.

Compared with `Cc1cc(C#N)c(C)n1-c1cc(S(=O)(=O)N2CCOCC2)ccc1N1CCCC1`, `CN(C)S(=O)(=O)N1CCC(Oc2cccc(C(=O)NC3CCOC3)c2)CC1` (stereo not shown) is higher in “hERG current change (%, negative = inhibition) at 10uM” value: -14.3% for the first, 2.63% for the second.

Going from `O=C(CN1CCN(CCC(=O)Nc2ccccc2F)CC1)Nc1ccc(Cl)cc1` to `O=C(CN1CCN(CCC(=O)Nc2ccccc2F)CC1)Nc1ccc(F)cc1`, the “hERG current change (%, negative = inhibition) at 10uM” value rises from -76.8% to -72.6%.

In the case of `O=C(CCN1CCN(c2ccc(F)cc2)CC1)Nc1ccccc1F`, the “hERG current change (%, negative = inhibition) at 10uM” value is reported as -43%.

Source: publication PMC4336329 (PLoS ONE, 2015)
